# Experimental data: PubChem BioAssay AID743200 (The Scripps Research Institute Molecular Screening Center, 2013)
# The campaign covered roughly 1,500 compounds. About 950 (63%) were called active. So high a share suggests a set chosen from earlier hits. The list is a sample of the results. Unmarked numbers belong to inactive results. No stated cut-off is given here; in the data, active means inhibition above about 25%; inactive means the rest.
# Molecular target: Major prion protein (Homo sapiens) (UniProt P04156)
# Assay: cell surface PrPC inhibition, TR-FRET confirmation, confirmation, cell-based, TR-FRET (AID 743200)
# Conditions: cell surface PrPC level, at 13.8 µM, active compounds read high
row,SMILES,inhibition
1,Cc1cc2ccccc2n1CCNC(=O)COc1ccc2ccccc2c1,48.4% (active)
2,O=C1CCCC2=C1C(c1cccs1)n1nc(SCc3ccccc3)nc1N2 (stereo not drawn),20%
3,CC(=O)c1nc(N2C(=O)C3CC=C(C)CC3C2=O)sc1C (stereo not drawn),18%
4,CC(=O)N1CCCc2cc(S(=O)(=O)N3CCCC(C(=O)NCc4ccc(Cl)cc4)C3)ccc21 (stereo not drawn),17.2%
5,CCCOc1ccc(C2C(C(=O)c3ccc(C)o3)=C(O)C(=O)N2CCCn2ccnc2)cc1 (stereo not drawn),52.6% (active)
6,Cn1c(=S)sc2ccc3ccccc3c21,75.4% (active)
7,O=c1[nH]cccc1-c1nc2ccccc2n1Cc1ccc(Cl)cc1,35.3% (active)
8,NC(=O)C1CCN(Cc2nc3c(Br)cc(Br)cc3c(=O)[nH]2)CC1,41.7% (active)
9,Cc1[nH]n(-c2ccccc2)c(=O)c1/C=N/NC(=O)c1ccoc1C,60.1% (active)
10,Cc1cccc(NC(=O)c2nc(S(=O)(=O)Cc3ccccc3)ncc2Cl)c1,39.3% (active)
11,Cc1cccc(CS(=O)(=O)c2ncc(Cl)c(C(=O)Nc3ccc(F)cc3)n2)c1,15.9%
12,O=C(COC(=O)c1ccccc1SCC(=O)NC1CCCCC1)NC1CCCCC1,24.6% (active)
13,CCCCCCCCCCCCn1ccc(=N)cc1,38.5% (active)
14,COc1ccc2c(Cl)c(-c3nnco3)sc2c1,37.6% (active)
15,CCC(C)(O)C(=O)OC1C(=O)OC2CC3C(C)=CC(=O)C(O)C3(C)C3C4(O)OCC23C1C(C)C4O (stereo not drawn),98.8% (active)
16,CCCCNc1c(-c2cccc(Sc3ccc(OC)cc3)c2)nc2ccccn12,17%
17,Cc1ccc(CNC(=O)Nc2nnc([C@H]3C[C@H](O)[C@@H](CO)O3)s2)cc1,-0.76%
18,Cc1sc2ncnc(SCC(=O)Nc3ccc(CN4CCCC4)cc3)c2c1C,53.1% (active)
19,O=C(/C=C/c1ccc([N+](=O)[O-])o1)NNC(=O)c1ccc(F)cc1,64.6% (active)
20,N#Cc1ccc(OCC(=O)Nc2nc(-c3ccccn3)cs2)cc1,18.7%
21,CN1/C(=C\C(=O)c2oc3ccccc3c2N)C(C)(C)c2ccccc21,49.3% (active)

row,SMILES,inhibition
1,CO[C@H]([C@H](C)/C=C/N(C)C=O)[C@@H](C)C(=O)CC[C@H](C)[C@H](O)[C@H](C)[C@H]1OC(=O)/C=C/C(C)=C/[C@H](O)[C@H](OC)C[C@@H]2C=CC[C@@H](C[C@H](OC)[C@@]3(CO3)[C@@H](OC)C[C@@H](OC)[C@@H]1C)O2,32.5% (active)
2,CC1(C)Cc2ccccc2-c2[nH]c(=S)[nH]c(=O)c21,81.8% (active)
3,CCOC(=O)c1c(-c2ccccc2)oc2cc(Br)c(O)cc12,90.9% (active)
4,Cc1ccsc1C(=O)OCC(=O)Nc1cccc(F)c1,8.25%
5,Cc1ccc(Oc2cnn(-c3ccccc3)c(=O)c2Br)cc1,51.9% (active)
6,COC(=O)Cc1[nH]n(-c2nc3ccccc3s2)c(=O)c1C(C)=Nc1ccc(OC)cc1,5.13%
7,Cc1ccc(NC(=O)c2sc3nc(N)c(C#N)cc3c2N)cc1,35.3% (active)
8,Cc1ccc(CSc2ccc(S(=O)(=O)N3CCCCC3)cn2)cc1,6.8%
9,CCc1nc(SCC(=O)NNC(=O)c2ccc(C)cc2)c2ccccc2n1,118% (active)
10,COc1ccc(C(=O)Nc2nc(-c3ccc(S(=O)(=O)N4CCOCC4)cc3)cs2)cc1,27.4% (active)
11,FC(F)(F)c1cccc(NC(=S)OC2CCC23CCC(c2ccccc2)CC3)c1 (stereo not drawn),15.7%
12,O=C(Nc1ccc(C2CC2(Cl)Cl)cc1)c1cccc([N+](=O)[O-])c1 (stereo not drawn),24.7% (active)
13,CC(=O)N1CCCc2cc(S(=O)(=O)N3CCCC(C(=O)N4CCN(c5cccc(Cl)c5)CC4)C3)ccc21 (stereo not drawn),38.3% (active)
14,CC(=O)c1sc2nc(SCC(=O)N3CCCCC3)[nH]c(=O)c2c1C,28.8% (active)
15,Cc1nc(/N=C(\N)NC(=O)NC2CCCCC2)nc2ccccc12,29.3% (active)
16,CC(=O)N1c2ccc(S(=O)(=O)N3CCCC(C(=O)Nc4cccc(F)c4)C3)cc2CC1C (stereo not drawn),49.1% (active)
17,N#C/C=C1\Sc2ccccc2C(=O)N1CC(=O)N1CCN(S(=O)(=O)c2ccccc2)CC1,67.5% (active)
18,Fc1ccc2[nH]c3c(N4CCSCC4)ncnc3c2c1,35.3% (active)
19,COc1ccc(NC(=O)COC(=O)CNC(=O)C2CCCCC2)cc1,3.04%
20,COc1ccc(OC)c(NC(=O)c2cc(-c3cc(F)ccc3OCC3CCCO3)n[nH]2)c1 (stereo not drawn),10.2%
21,CCCCC(=O)NC(c1ccc(OC)c(OC)c1)c1ccc2cccnc2c1O (stereo not drawn),26.9% (active)

row,SMILES,inhibition
1,CCc1c(C)nc2cc(-c3cccs3)[nH]n2c1=O,41.7% (active)
2,CCCc1nc(SCC(=O)Nc2ccc(S(=O)(=O)N(C)C)cc2)c2ccccc2n1,90.7% (active)
3,O=C(Nc1ccc(N2CCN(C(=O)c3ccccc3)CC2)c(Cl)c1)c1cccnc1,12.3%
4,COC(=O)CSc1nc(C2CC2)nc2ccccc12,35.9% (active)
5,O=C(CC(O)(C(F)(F)F)C(F)(F)F)Nc1ccc(Cl)c(Cl)c1,58.3% (active)
6,O=C(Cc1ccccc1)Nc1cccc(NC(=O)c2ccccc2)c1,11.2%
7,N#Cc1c(-c2cccs2)nc(SCC(=O)c2ccc(Br)cc2)[nH]c1=O,74.2% (active)
8,Cc1ccnc(NC(=O)C2CCN(S(=O)(=O)c3c(C)c(C)cc(C)c3C)CC2)c1,20.7%
9,COc1ccc(S(=O)(=O)N2CCOCC2)cc1NC(=O)CSc1ncnc2ccccc12,92.1% (active)
10,CC(=O)Nc1cccc(OCC(=O)/C=C2\N(C)c3ccccc3C2(C)C)c1,20.8%
11,O=C(c1ccc(F)cc1)c1cn(Cc2ccc(F)cc2)c2cc3c(cc2c1=O)OCCO3,90.5% (active)
12,Cc1cc2cc(CNC(=O)c3ccc(S(=O)(=O)N4CCOCC4)cc3)ccc2[nH]1,15.2%
13,CCOC(=O)c1c(C)[nH]c(=S)c(C#N)c1-c1ccccc1,43.5% (active)
14,O=C(Oc1ccccc1)Oc1ccc2c(c1)oc(=O)c1ccccc12,40.9% (active)
15,COc1cc(-n2c(=S)[nH]c3ccc(C)cc3c2=O)c(Cl)cc1Cl,46.2% (active)
16,CN(C)CCNC(=O)c1ccc(Cl)c2cc3ccccc3nc12,45.2% (active)
17,COc1cccc2sc3cc(NCC[C@@H]4CCCN4C)ccc3c(=O)c12,46% (active)
18,CCCCCCCCn1c2c(c(=N)c3c1CCC3)CCCC2,44.9% (active)
19,C=CCNC(=O)CSc1nc2scc(-c3ccco3)c2c(=O)n1CC=C,31.3% (active)
20,O=C(Nc1cccn(Cc2ccccc2Cl)c1=O)NC1CCCCC1,15.9%
21,O=C(NC(Nc1nc2ccc([N+](=O)[O-])cc2s1)(C(F)(F)F)C(F)(F)F)c1ccccc1,65.9% (active)
